PubChem BioAssay AID588497 (NMMLSC, 2011)
Hit rate of the full screen: of about 360,000 compounds, about 780 (0.22%) were called active. Roughly 4% stayed inconclusive and do not appear here. The sample holds actives, similar compounds and a random draw of the others, so the mix is not that of the screen. No stated cut-off is given here; in the data, active means inhibition above about 35% (passing the limit was not always enough); inconclusive means no clear call, values can overlap the other calls.

These molecules were tested on Botulinum neurotoxin type F light chain protease (Clostridium botulinum) (assay: BoNT/F light chain protease inhibitors, primary screen, biochemical, flow cytometry, MLPCN library (AID 588497; further: plate controls were buffer without enzyme for full effect and enzyme alone for no effect)). Conditions: Multiplex microsphere protease cleavage assay, at 10 µM, hits give high values.

Row | SMILES | inhibition
1 | CSCCC(c1nnnn1Cc1ccccc1)N1CCN(C/C=C/c2ccccc2)CC1 (stereo not given) | -9.9% (inactive)
2 | COc1ccc(CC(N)c2csc(NC(=O)Cc3ccccc3)n2)cc1 (stereo not given) | -9.3% (inactive)
3 | CCC(C)(C(=O)NC1CCCCC1)N(C)C(=O)c1ccc2c(c1)OCO2 (stereo not given) | 4% (inactive)
4 | C=CCN(CC=C)S(=O)(=O)c1ccc(C(=O)Nc2nc3c(s2)CCc2ccccc2-3)cc1 | -8.2% (inactive)
5 | CN(C)c1ccc(/C=C2\NC(=S)N(Cc3ccccc3)C2=O)cc1 | 35.7% (active)
6 | CC(C)N(CC#CCC1(O)c2ccccc2-c2ccccc21)C(C)C | 37.1% (active)
7 | CC(=O)c1cccc(-c2cnc3c(NC=O)cc(-c4ccccc4Oc4ccccc4)cn23)c1 | -5.9% (inactive)
8 | O=C(CN1CCN(c2ccccc2O)CC1)NC(=O)NCc1ccccc1 | 69.8% (active)
9 | CC1CN(Cc2ccccc2)C(=S)NC1=O (stereo not given) | 0.1% (inactive)
10 | CCc1nc2c(OCc3ccc(C(F)(F)F)cc3)cccn2c1N(C)C(=O)CC(C)C | 0.4% (inactive)
11 | CC(=O)Nc1ccc(CNc2nc(NCCN(C)C)nc3cc(-c4ccccc4)sc23)cc1 | -18.9% (inactive)
12 | CC1=C(C(=O)N(C(C)C)C(C)C)CC(CC(=O)NCCCCc2ccccc2)C(=O)N1CCC1=CCCCC1 (stereo not given) | -9.4% (inactive)
13 | CC(C)C[C@@H](COCc1ccc(Cl)cc1)N1CCN(C(=O)c2ccc(Cl)cc2Cl)CCC1=O | -2.4% (inactive)
14 | CN(C(=O)c1ccccn1)c1nnc(-c2ccccn2)s1 | 40.4% (active)
15 | CCc1ccc(OC2(C)CCN(CCOc3ccc(C)cc3)C2)cc1 (stereo not given) | -9.6% (inactive)
16 | Cc1cc(-n2nc(C)cc2C)n2ncc(-c3ccccc3)c2n1 | 5.4% (inactive)
17 | CCCCC(=O)N(C)c1c(CC)nc2c(OCc3ccc(Cl)cc3Cl)cccn12 | -1.2% (inactive)
18 | CCOCCn1c(C(C)C)nc2ccccc21 | 2.9% (inactive)
19 | CC(=O)c1cccc(NC(=O)N2CCCC2C(=O)NCCc2ccccc2)c1 (stereo not given) | 35.3% (active)
20 | CC1(C(=O)NCc2ccc(F)c(F)c2)Cc2c(-c3ccc4c(c3)OCO4)ccnc2O1 (stereo not given) | -7.8% (inactive)
21 | COc1ccccc1-c1cnn2c(N3CCOCC3)cc(C)nc12 | 38.5% (active)
22 | CCOC(=O)c1ccc(-c2ccc3ncnc(N(C)Cc4sccc4C)c3c2)o1 | 6.1% (inactive)
23 | Oc1ccccc1N1CCN(C(=S)NCc2ccccc2)CC1 | -13.6% (inactive)

Row | SMILES | inhibition
24 | CCOc1ccc2[nH]c(=S)sc2c1 | 4.7% (inactive)
25 | Cc1ccc2[nH]c(=O)c(CN(CCCN(C)C)C(=O)Nc3cccc(Cl)c3)cc2c1 | 1% (inactive)
26 | CCN1CCN(C2CCCCC2NS(=O)(=O)c2ccc(Cl)cc2)CC1 (stereo not given) | -2% (inactive)
27 | CC1(C(=O)NCc2cccc3ccccc23)CCN1Cc1ccc(-c2ccccc2)o1 (stereo not given) | -9.6% (inactive)
28 | CC1(Oc2ccccc2-c2ccno2)CCN(Cc2ccc(-c3ccccc3)o2)C1 (stereo not given) | -11.5% (inactive)
29 | FC(F)(F)Oc1ccccc1C(c1nnnn1C1CCCCC1)N1CCN(C/C=C/c2ccccc2)CC1 (stereo not given) | -16.7% (inactive)
30 | COc1ccc(-c2cc(NC=O)c3ncc(-c4cc(OC)c(OC)c(OC)c4)n3c2)c(OC)c1 | -7.7% (inactive)
31 | O=C(Nc1nnc(SCc2c(Cl)cccc2Cl)s1)C1CCCO1 (stereo not given) | -21.4% (inactive)
32 | CC1(Cc2ccccc2C#N)C(=O)Nc2ccc(-c3ccc4[nH]ccc4c3)cc21 (stereo not given) | -3.4% (inactive)
33 | OC(c1ccc(Cl)cc1)c1ncc(-c2ccc(Cl)cc2)[nH]1 (stereo not given) | -8.9% (inactive)
34 | CC(=NNC(=S)N1CCCCCC1)c1ccccn1 | 55% (active)
35 | COc1nc(NC2CCCCC2)nc(N2CCCCCC2)n1 | 8.2% (inactive)
36 | CN(Cc1ccccc1F)c1cc2c(c3c1ccn3C)C1CCC2O1 (stereo not given) | 3.2% (inactive)
37 | CC(=O)Nc1cc(-c2ccccc2N(C)C)cn2c(-c3ccc(F)c(Cl)c3)cnc12 | -0.7% (inactive)
38 | O=C(COC(=O)c1ccccc1)Nc1ccc(Cl)cc1C(=O)c1ccccc1 | -15.4% (inactive)
39 | CCCCc1c(-c2ccc(Br)cc2)ncn1CCc1ccccc1OC | -3.2% (inactive)
40 | Fc1cccc(Cc2c(-c3cccc(Cl)c3)nc3ccc(Br)cn23)c1 | 12.2% (inactive)
41 | CCCc1nc2c3ccccc3ccn2c1Cc1ccccc1C(F)(F)F | 1% (inactive)
42 | COc1cccc(CNc2nc(NCc3ccccc3OC)nc3ccsc23)c1 | -10.7% (inactive)
43 | O=C(Nc1nnc(CCc2ccccc2)s1)C1CCCO1 (stereo not given) | 37% (active)
44 | COc1cc(F)ccc1-c1cc(C(=O)NCC2CCCCC2)[nH]n1 | -7.3% (inactive)
45 | CCCCN(C=O)c1c(CC)nc2c(OCCC3CCCCC3)cccn12 | -1.8% (inactive)
46 | CCOC(=O)[C@]12CCC=C1N(Cc1ccco1)C(=O)[C@H](CC(=O)NCc1cccc(C(F)(F)F)c1)C2 | -2.2% (inactive)

Row | SMILES | inhibition
47 | CC(C)Cc1nnc(NC(=O)CCC(=O)Nc2ccc3cn[nH]c3c2)s1 | 43.7% (active)
48 | Cc1ccc(Cc2c(-c3ccco3)nc3ccc(Cl)cn23)cc1 | -6% (inactive)
49 | CC(C)Oc1ccc(C(=O)Nc2cc(=O)n(C)c(=O)n2C)cc1 | -0.5% (inactive)
50 | COc1ccccc1CNC(=O)C1Cc2ccccc2C(=O)O1 (stereo not given) | 40.9% (active)
51 | CC1CCc2c(sc3nc4n(c(=O)c23)CCS4)C1 (stereo not given) | 43.2% (active)
52 | CC(=O)Nc1cncc(-c2ccccc2CO)n1 | -2.7% (inactive)
53 | CC(=O)Nc1cc(-c2cccc(CO)c2)cn2c(-c3cccc(C(F)(F)F)c3)cnc12 | 0.9% (inactive)
54 | COc1ccc(-c2coc3c(C(=O)NC(C)C)cccc23)c(C)c1 | -5.4% (inactive)
55 | CCOc1ccc(/C=C(/C#N)c2nnc(N3CCOCC3)n2-c2ccccc2)cc1OC | -9.5% (inactive)
56 | COc1ccc(-c2cc3nc(NCCOc4ccccc4)ccn3n2)cc1 | -7% (inactive)
57 | O=C1NC[C@H](Cc2ccc(O)cc2)N(C[C@H]2CCCN2C[C@H](Cc2ccccc2)N2C[C@H](Cc3ccccc3)N(CCc3ccccc3)C(=O)C2=O)C1=O | -3.4% (inactive)
58 | Nc1nc2c(Br)ccc(Br)c2cc1C(=O)NCCc1ccccc1 | -1% (inactive)
59 | CC(=O)Nc1cccc(-c2cc(NC=O)c3ncc(-c4ccc(F)c(Cl)c4)n3c2)c1 | -9.5% (inactive)
60 | CCOC(=O)C1=CCC2C(=O)N(Cc3ccccc3)C(=O)C12 (stereo not given) | 7.8% (inactive)
61 | CN1CCN(CC#CCC2(O)c3ccccc3-c3ccccc32)CC1 | -6.9% (inactive)
62 | O=C(Nc1nnc([C@H]2C[C@H](O)[C@@H](CO)O2)s1)c1cccc(Cl)c1 | 2.2% (inactive)
63 | CN1CCN(c2ccc(NC(=O)c3ccc4c(c3)[nH]c(=O)n4Cc3ccc(F)cc3)cc2)CC1 | -37.9% (inactive)
64 | COc1ccc(CCN(Cc2cc3cccc(C)c3[nH]c2=O)C(=O)N2CCCC2)cc1OC | -19.1% (inactive)
65 | Cc1cc(C)n2nc(C(=O)N3CCN(Cc4ccc5c(c4)OCO5)CC3)nc2n1 | -11.5% (inactive)
66 | COc1ccc(CNC(=O)CN(c2ccc(OC)c(Cl)c2)S(=O)(=O)c2ccc(C)cc2)cc1 | -6.9% (inactive)
67 | CN(C(=O)C1CCOC1)c1nnc(-c2cccnc2)s1 (stereo not given) | 6.9% (inactive)
68 | O=C(CC[C@H]1O[C@@H](n2ccc(=O)[nH]c2=O)[C@H](O)[C@@H]1O)N[C@H](Cc1ccccc1)C(=O)NCCCN1CCCC1=O | 1.4% (inactive)
69 | CN(Cc1cn(Cc2ccc(C(F)(F)F)cc2)nn1)C1CN(Cc2cn(Cc3ccc(C(F)(F)F)cc3)nn2)S(=O)(=O)C1 (stereo not given) | -10.7% (inactive)

Row | SMILES | inhibition
70 | CC(C)Cc1nnc(NC(=O)CCNC(=O)c2ccccc2Cl)s1 | -5.1% (inactive)
71 | O=C1C(Sc2cccc(F)c2)=C[C@@]2(O)CC[C@@H](O)[C@]1(Sc1cccc(F)c1)[C@H]2O | -5.7% (inactive)
72 | CCc1nc2ccccc2n(CCOCCOCCn2c(=O)c(CC)nc3ccccc32)c1=O | -0.5% (inactive)
73 | COc1ccccc1N1CCN(CC(=O)NC(=O)NCc2ccco2)CC1 | -6.6% (inactive)
74 | COc1ccccc1-n1c(-c2cc(-c3ccco3)[nH]n2)n[nH]c1=S | 40.9% (active)
75 | NC(Cc1ccccc1)c1csc(Nc2cc(Oc3ccccc3)ncn2)n1 (stereo not given) | -21.7% (inactive)
76 | CC(O)c1nc2c(c(=O)n(C)c(=O)n2C)n1C (stereo not given) | 7.6% (inactive)
77 | CCCCCCCCN1C(=O)[C@H](CC(=O)NCc2cccc3ccccc23)C[C@@]2(C(=O)OC)CCCCC=C12 | -5.2% (inactive)
78 | c1ccc2c(c1)CCc1snnc1-2 | 40.3% (active)
79 | COc1ccc(-n2c(-c3ccc(Cl)cc3)n[nH]c2=S)c(OC)c1 | -4.7% (inactive)
80 | CCCc1c(-c2ccccc2F)ncn1Cc1ccccc1OC | -10.4% (inactive)
81 | CC(=O)Nc1cccc(-c2ccnc3c2CC(C)(C(=O)NCc2ccccc2)O3)c1 (stereo not given) | -1.6% (inactive)
82 | O=C(c1snnc1-c1ccccc1)N1CCOCC1 | -9% (inactive)
83 | Cc1nc2c(OCc3ccc(Cl)cc3)cccn2c1N(C)Cc1cccs1 | -1.1% (inactive)
84 | Cc1ccc2[nH]cc(CCNC(=O)C3CCCCC3)c2c1 | 50% (active)
85 | OC(c1ccccc1)(c1ccccc1)C1CCN(CCCOc2ccccc2)CC1 | 0.4% (inactive)
86 | NCCCNC(=S)NCCCN(Cc1ccc(Cl)cc1)c1ccc(Br)cn1 | -47.9% (inactive)
87 | NC(c1csc(NC(=O)Nc2cccc(C(F)(F)F)c2)n1)C1CCCCC1 (stereo not given) | -35.6% (inactive)
88 | CCCCn1nnnc1C(c1cccc(OC)c1OC)N1CCN(C/C=C/c2ccccc2)CC1 (stereo not given) | -4.8% (inactive)
89 | CC(=O)c1ccc(-c2cnc3c(NC=O)cc(-c4cccc(NS(C)(=O)=O)c4)cn23)cc1 | 3% (inactive)
90 | O=S(=O)(NC1CCCCC1N1CCC(O)CC1)c1ccc(Cl)cc1 (stereo not given) | 110% (active)
